Source: PubChem BioAssay (National Center for Advancing Translational Sciences (NCATS))
A selection: hits, their analogues and other compounds. The true share with any hit is near 12%.
Sfp PPTase inh: qHTS Assay for Inhibitors of Bacillus subtilis Sfp phosphopantetheinyl transferase (PPTase) | Biochemical Sfp PPTase activity, qHTS | Potency, µM, for inactives: largest response in the series, negative = inhibition, hits mostly inhibitors | hit rate 3.5% among 310,000 | AID 1490, 2009;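 note: the enzyme is Sfp with the accession as filed and its product quenches rhodamine fluorescence; 0% = enzyme reaction without inhibitor and -100% = no enzyme wells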
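Fluorescence-quenching assay: 15 nM Sfp-PPTase preincubated 15 min at room temperature with compound, then 5 uM rhodamine-CoA and 12.5 uM BHQ-2-labelled YbbR peptide added. Fluorescence (ex 525/em 598 nm) read at start and after 30 min; difference gives rate.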
G9a block: qHTS Assay for Inhibitors of Histone Lysine Methyltransferase G9a. Histone-lysine N-methyltransferase EHMT2 (Homo sapiens), Q96KQ7. G9a H3K9 monomethylation, AlphaScreen, 2 h. Potency, µM (top dose mostly 102 µM), inactives show at the top dose activity, negative = inhibition, most hits filed as inhibitors. hit rate 8.8% among 350,000; note: % is set by controls: 0 for no effect and ±100 for the full control effect; nearly all actives have a fitted effect of over 75% in size
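AlphaScreen detection with an anti-monomethyl H3K9 antibody quantified product after a 2 h room-temperature reaction containing 500 nM biotinylated H3K9 peptide, 20 µM SAM and 20 nM enzyme, which had been preincubated 15 min with compound.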
JMJD2A Tudor inh: qHTS Assay for Inhibitors of JMJD2A-Tudor Domain; Lysine-specific demethylase 4A (Homo sapiens), O75164; AlphaScreen JMJD2A-Tudor / H3K4me3 peptide binding; Potency, µM (series often up to 114 µM), for the others: at the highest dose activity change, negative = inhibition, hits mostly inhibitors; hit rate 4.4% among 390,000; note: % is set by controls: 0 for no effect and ±100 for the full control effect; nearly all actives have a fitted effect of over 50% in size
Target sequence (O75164 whole entry, looked up, the tested form may be a part): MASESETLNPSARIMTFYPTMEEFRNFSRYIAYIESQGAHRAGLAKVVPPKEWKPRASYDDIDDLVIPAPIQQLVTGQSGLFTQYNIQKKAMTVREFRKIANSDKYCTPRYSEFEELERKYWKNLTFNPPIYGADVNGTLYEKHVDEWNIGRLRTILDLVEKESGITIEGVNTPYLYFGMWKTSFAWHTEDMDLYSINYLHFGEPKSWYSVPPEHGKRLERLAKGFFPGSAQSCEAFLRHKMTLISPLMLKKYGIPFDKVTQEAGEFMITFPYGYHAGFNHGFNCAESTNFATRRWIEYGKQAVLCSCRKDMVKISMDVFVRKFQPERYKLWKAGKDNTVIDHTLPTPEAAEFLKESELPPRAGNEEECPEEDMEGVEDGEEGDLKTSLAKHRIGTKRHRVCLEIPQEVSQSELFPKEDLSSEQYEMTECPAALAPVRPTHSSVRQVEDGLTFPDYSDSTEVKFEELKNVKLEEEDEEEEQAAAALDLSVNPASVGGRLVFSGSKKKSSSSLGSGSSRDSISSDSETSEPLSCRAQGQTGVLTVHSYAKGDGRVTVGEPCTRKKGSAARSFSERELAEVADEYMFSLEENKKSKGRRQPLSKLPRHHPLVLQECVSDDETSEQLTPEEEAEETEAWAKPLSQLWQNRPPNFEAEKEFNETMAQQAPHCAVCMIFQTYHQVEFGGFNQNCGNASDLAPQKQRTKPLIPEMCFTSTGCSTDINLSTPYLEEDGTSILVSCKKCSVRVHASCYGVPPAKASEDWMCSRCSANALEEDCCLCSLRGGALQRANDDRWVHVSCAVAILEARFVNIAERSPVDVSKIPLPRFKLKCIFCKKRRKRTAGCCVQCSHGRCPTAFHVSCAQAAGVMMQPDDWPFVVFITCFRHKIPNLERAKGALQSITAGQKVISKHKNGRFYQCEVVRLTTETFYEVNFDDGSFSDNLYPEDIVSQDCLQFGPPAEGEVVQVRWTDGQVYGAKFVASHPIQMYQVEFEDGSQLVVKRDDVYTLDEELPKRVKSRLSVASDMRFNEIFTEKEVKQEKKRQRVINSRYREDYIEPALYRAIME
HP1b binding inh: HTS for Inhibitors of HP1-beta Chromodomain Interactions with Methylated Histone Tails; Chromobox protein homolog 1 (Homo sapiens), P83916; AlphaScreen HP1-beta / biotin-H3K9me3 peptide binding; Potency, µM (titrated, usually from 114 µM), for the others: top-dose activity change, negative = inhibition, most hits filed as inhibitors; hit rate 0.56% among 390,000; note: nearly all actives have a fitted effect of over 70% in size
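AlphaScreen: HP1-beta (50 nM) preformed 30 min with biotin-H3(1-18)K9me3 peptide (50 nM) in PBS pH 7.4, 0.01% Tween-20. Compound added for 30 min at RT, then streptavidin donor/nickel chelate acceptor beads (10 ug/mL) for 30 min.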
BAZ2B block: qHTS Assay for Inhibitors of BAZ2B. Bromodomain adjacent to zinc finger domain protein 2B (Homo sapiens), Q9UIF8. hit rate 4.4% among 360,000. AlphaScreen BAZ2B-H3K14Ac peptide displacement. Potency, µM (top dose mostly 114 µM), for inactives: at the top dose activity change, negative = inhibition, most hits filed as inhibitors; note: % is set by controls: 0 for no effect and ±100 for the full control effect; nearly all actives have a fitted effect of over 60% in size
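In this displacement format the biotinylated H3(5-23) peptide acetylated at Lys14 serves as ligand at 50 nM, with BAZ2B at 50 nM in PBS pH 7.4 containing 0.01% Tween-20. Donor and acceptor beads are 10 ug/mL final.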
Starred values were filed as active, the others as inactive; u = inconclusive; x = no result given; ! = a repeat was not active; [ ] = another dose, or the depositor's remark. Calls come from the whole dose curve; as a rule, active = well fitted curve in the direction sought with a large enough effect; inconclusive = small, poorly fitted or top-dose-only effect, or another doubt; inactive = no such curve, though single readings can be large; an effect the other way counts as inactive or inconclusive. Potency is the fitted concentration of half-maximal effect.

SMILES	Sfp PPTase inh	G9a block	JMJD2A Tudor inh	HP1b binding inh	BAZ2B block
CCOC(=O)c1ccc(N2C(=O)c3n[nH]c(-c4cccs4)c3C2c2ccc(C(C)(C)C)cc2)cc1 (stereo not drawn)	x	u	u	-4%	x
Cc1ccc(-c2nnc(Nc3ccc(O)cc3)c3ccccc23)cc1S(=O)(=O)N1CCOCC1	x	4%[59 µM]	u	13%	-20%
COc1ccc(C2N(c3cc(C)on3)C(=O)C3CCCN32)cc1 (stereo not drawn)	-17%	35µM*	u	-2%	-28%
c1ccc(CN2CCCC3(CCNCC3)C2)cc1	-14%	-1%[12.7 µM]	x	x	x
O=C(/C=C/c1ccccc1)c1c(O)n(CCc2ccccc2)c(=O)[nH]c1=O	8%	21%[59 µM]	-20%	10%	2%
Cc1cccnc1NC1=NCC(C)S1 (stereo not drawn)	16%	4µM*	-14%[11.4 µM]	40%	0%
O=c1[nH]c2sccc2c2ccccc12	5%	x	x	x	x
N[C@@H](Cc1cc(I)c(O)c(I)c1)C(=O)O	u	6.3µM*!	11µM*	u	7%
COc1ccc(OC)c(-n2c(O)c(/C=C3\C(C)=Nc4ccccc43)c(=O)[nH]c2=O)c1	5%	50µM*	-20%	6%	-37%
COc1cc(OC)c(OC)cc1/C=C1/C(=O)NC(=O)N(Cc2ccccc2)C1=O	-14%	50µM*	-19%	22%	-18%
CN(CCc1ccc(Cl)c(Cl)c1)[C@@H]1CCCC[C@@H]1N1CCCC1	16%	-31%[59 µM]	x	x	x
Fc1ccccc1CNCCc1ccc2c(c1)OCO2	9%	40µM*	71µM*	-33%	-34%
CCCCC(C#N)(Cn1cncn1)c1ccc(Cl)cc1 (stereo not drawn)	5%	x	x	x	x
CC/C=C\C/C=C\C/C=C\C/C=C\C/C=C\CCCC(=O)NCCO	-6%	x	x	x	x
Cc1ccc(NC(=O)Nc2cc3c(cc2N2CCCCC2)n(C)c(=O)n3C)cc1Cl	x	u	u	2%	u
COc1ccc(N2C(=O)NC(=O)/C(=C\c3cn(C)c4ccccc34)C2=O)cc1	-13%	25%[0.501 µM]	-14%	30%	-9%
CN1CCC2(CC1)C(C#N)=C(N)NC(S)=C2C#N	-26%	6.3µM*	4µM*	-17%	u
Brc1c(Br)c(Br)c2n[nH]nc2c1Br	17%	19%[59 µM]	x	x	x
Nc1c(C(=O)Nc2cccc(Br)c2)sc2nc3c(cc12)N1CCC3CC1	x	13µM*	u	81%	2%
c1ccc2sc(C3(NCC4CC4)CCCCC3)cc2c1	13%	10%[59 µM]	x	x	x
COc1cc2[nH]c(=O)n(-c3ccccc3)c(=O)c2cc1OC	22%	13%[59 µM]	-21%	59%	2%
COc1cc2c(c(OC)c1OC)-c1ccc(O)c(=O)cc1[C@@H](N)CC2	x	-2%[12.7 µM]	79µM*	52%	5%
C=C[C@@H]1CN2CC[C@H]1C[C@H]2[C@H](O)c1ccnc2ccccc12	18%	6%[59 µM]	x	x	x
O=C(/C=C/c1ccccc1)NC(NC(=S)Nc1cccc2cccnc12)C(Cl)(Cl)Cl (stereo not drawn)	23%	14µM*	x	x	x
CCn1c(P(C)(=O)O)nc2ccccc21	-13%	4%[59 µM]	u	4%	-9%
SMILES	Sfp PPTase inh	G9a block	JMJD2A Tudor inh	HP1b binding inh	BAZ2B block
O=C1CC(=O)N(c2cccc(C(F)(F)F)c2)C(=O)N1	-20%	21%	-12%	15%	3%
CC(C)(O)[C@@H]1C2OC(=O)[C@@H]1[C@]1(O)C[C@H]3O[C@]34C(=O)O[C@H]2[C@]14C (tested in a mixture with another compound)	x	14%[59 µM]	x	x	x
Clc1ccc2sc(C3CCNCC3)nc2c1	-5%	45µM*	-17%	-7%	2%
COc1ccccc1-n1c(O)c(/C=N/NC(=S)Nc2ccccc2)c(=O)[nH]c1=S	10µM*	x	u	40%	u
Oc1c(Br)cc(Br)cc1CN1CCN(Cc2ccccc2)CC1	-9%	45µM*	20µM*	-9%	79µM*
O=C(Oc1ccccc1)N(c1ccccc1)c1ccccc1	-5%	x	-17%	-17%	46%
Cc1cc(/C=C2\C(=O)NC(=O)N(c3ccc(Cl)cc3)C2=O)c(C)n1-c1cccc(C(=O)O)c1	-9%	-6%[2.33 µM]	u	-3%	-39%
COc1ccccc1C(=O)Nc1ccc2nc(SCC(=O)N3CCCc4ccccc43)sc2c1	x	-13%[59 µM]	-16%	66%	-36%
Cc1cccn2c(=O)c3c(nc12)N1CCC(Cc2ccccc2)CC1C1(C3)C(=O)N(C)C(=O)N(C)C1=O (stereo not drawn)	32µM*	u	-28%	1%	-36%
CN(CC(=O)Nc1cccc(F)c1)CC(=O)Nc1cccc(S(=O)(=O)N(C)c2ccccc2)c1	x	x	0.89µM*	40µM*	x
COCCN1C(=NCCCOC(C)C)N[C@@H](c2ccccc2)C(C(=O)OC)=C1C	25%	x	u	29%	7%
Cl.Cl.Cl.Cl.Cl.Cl.N.N.N.N.NNNNN.NNNNN.O.O.[Ru].[Ru].[Ru]	50µM*	x	x	x	x
COc1ccc(CN2CCN(C(=O)Cc3ccccc3)CC2)c(OC)c1	-14%	20µM*	2µM*	u	56µM*
C[C@H]1OC[C@@H](C[N+](C)(C)C)O1	9%	1.6µM*	u	9%	-29%
FC(F)(F)c1ccc(CNCCc2ccc3c(c2)OCO3)cc1	79µM*	22µM*	56µM*	-19%	79µM*
CC(C)CC[C@@H](O)[C@](C)(O)C1CC[C@@]2(O)C3=CC(=O)[C@@H]4C[C@@H](O)[C@@H](O)C[C@]4(C)C3CC[C@]12C (stereo partly drawn)	x	x	-6%	44%	x
Cc1cccc(C(O)(C(=O)NNC(=O)CN2CCN(C)CC2)c2cccc(C)c2)c1	5%	71µM*	-9%	11%	-3%
